Hits are enriched below; roughly 2.4% of the tested compounds scored in any of these assays.
POLB inh: inhibitors of human DNA polymerase beta; P06746; Pol beta primer extension/strand displacement, fluorescence kinetic; Potency, µM (titrated, usually from 114 µM), actives largely listed as inhibitors; 340,000 compounds, 1.3% hits; AID 485314
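Human Pol beta at 10 nM; strand-displacement substrate 50 nM final. Compound exposure 15 min at room temperature before start, reaction 10 min at room temperature.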
WRN helicase inh: inhibitors of human WRN helicase | AID 651768 | Potency, µM (doses to about 114 µM), usual class: inhibitors | WRN helicase unwinding, fluorescent forked duplex, kinetic | Q14191 | 360,000 compounds, 0.46% hits; note: nearly all actives have a fitted effect of over 55% in size
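WRN at 20 nM final was preincubated with compound for 15 min at room temperature; reaction started with 100 nM forked duplex oligonucleotide carrying fluorophore and quencher plus 2 mM ATP (final). Unwinding followed kinetically by red fluorescence (ex 525/em 598 nm).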
Pol eta inh-1: DNA polymerase eta (human) inhibition. Q9Y253. recombinant Pol eta, fluorescent DNA replication assay. Potency, µM (titrated, usually from 114 µM), actives largely listed as inhibitors. 390,000 compounds, 1.2% hits
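Pol eta at 10 nM preincubated with compounds 15 min at room temperature; reaction started with fluorescent substrate (50 nM final) and read kinetically at 0 and 10 min.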
FEN1 inhibitor: blocks human flap endonuclease 1 | P39748 | Recombinant FEN1 flap cleavage, fluorescence, 15 min | Potency, µM (doses to about 114 µM), usual class: inhibitors | 390,000 compounds, 0.35% hits; note: nearly all actives have a fitted effect of over 65% in size
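Recombinant FEN1 (10 nM) was preincubated with pin-transferred compounds for 15 min at room temperature, then flap DNA substrate (50 nM final) was added. Plates were read at 0 and 15 min, and normalized concentration–response data were fitted to a four-parameter Hill equation.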
POLI inh: blocks human DNA polymerase iota activity; Q9UNA4; Pol iota fluorescent replication assay, 10 min; Potency, µM (series often up to 115 µM), most hits filed as inhibitors; 390,000 compounds, 1% hits
Target sequence (Q9UNA4 whole entry, looked up): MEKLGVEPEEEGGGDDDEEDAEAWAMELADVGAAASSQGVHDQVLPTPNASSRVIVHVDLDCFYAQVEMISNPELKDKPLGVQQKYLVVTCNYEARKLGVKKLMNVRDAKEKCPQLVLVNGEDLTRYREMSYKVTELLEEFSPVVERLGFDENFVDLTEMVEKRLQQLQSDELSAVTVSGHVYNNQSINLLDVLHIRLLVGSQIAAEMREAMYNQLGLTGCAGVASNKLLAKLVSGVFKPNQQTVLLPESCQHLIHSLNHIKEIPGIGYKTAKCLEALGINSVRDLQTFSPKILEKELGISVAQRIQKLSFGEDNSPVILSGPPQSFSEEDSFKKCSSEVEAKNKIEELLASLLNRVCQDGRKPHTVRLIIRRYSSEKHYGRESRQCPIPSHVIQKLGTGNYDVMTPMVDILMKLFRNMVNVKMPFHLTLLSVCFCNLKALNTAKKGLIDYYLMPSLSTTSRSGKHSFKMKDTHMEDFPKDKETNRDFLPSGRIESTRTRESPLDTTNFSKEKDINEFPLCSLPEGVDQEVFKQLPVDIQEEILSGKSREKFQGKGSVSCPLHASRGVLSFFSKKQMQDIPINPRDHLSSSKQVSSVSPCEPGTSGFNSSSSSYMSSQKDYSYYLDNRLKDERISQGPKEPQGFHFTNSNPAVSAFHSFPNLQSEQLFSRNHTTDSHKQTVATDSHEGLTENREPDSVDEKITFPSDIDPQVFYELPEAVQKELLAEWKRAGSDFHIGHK
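Fluorescent replication assay read twice, at 0 min and 10 min after adding 50 nM (final) substrate. Enzyme (10 nM) and compounds were first incubated 15 min at room temperature; enzyme-free buffer wells were negative controls.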
Pol kappa inh-1: DNA polymerase kappa (human) inhibition | purified Pol kappa, fluorescent DNA synthesis assay, 10 min | 400,000 compounds, 0.53% hits | Potency, µM (series often up to 107 µM), hits mostly inhibitors | Q9UBT6
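Here, compound and 10 nM enzyme are combined for 15 min at room temperature; adding 50 nM substrate (final) starts DNA synthesis, tracked by fluorescence at 0 and 10 min against buffer-only wells.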
TbPGK inh: blocks T. brucei phosphoglycerate kinase; shares compounds with Pol kappa inh-1; Potency, µM (series often up to 57.5 µM), actives largely listed as inhibitors; 500 compounds, 79% hits; TbPGK coupled GAPDH assay, Kinase-Glo luminescence; note: nearly all actives have a fitted effect of over 65% in size
Pol iota confirm: Confirm cherry-picked inhibitors of human polymerase iota; shares compounds with Pol kappa inh-1; Pol iota primer extension, TAMRA/BHQ fluorescence; Potency, µM, hits mostly inhibitors; 1,500 compounds, 77% hits
GALK confirm: confirmation of human galactokinase (GALK) inhibitors; Potency, µM (doses to about 115 µM), usual class: inhibitors; AID 2015; shares compounds with Pol eta inh-1; purified GALK, Kinase-Glo ATP depletion luminescence; 150 compounds, 70% hits
Redox cycling: counter-screen for GALK inhibitors: redox cycling H2O2 generation; AID 2035; 150 compounds, 40% hits; shares compounds with Pol eta inh-1; Phenol red-HRP H2O2 redox cycling, absorbance 600 nm; Potency, µM (highest dose often 115 µM), actives largely listed as inhibitors
HEK293 tox: reduces HEK-293 cell viability in GALK counter-screen; HEK-293 viability, ATP luminescence (CellTiter-Glo), 24/48 h; Potency, µM (top dose mostly 46.1 µM), actives largely listed as inhibitors; 170 compounds, 10% hits; shares compounds with Pol eta inh-1
Pol kappa inh-2: confirmation of human DNA polymerase kappa inhibitors; shares compounds with Pol eta inh-1; purified Pol-kappa, fluorescent strand-displacement substrate; Potency, µM, usual class: inhibitors; 920 compounds, 76% hits
Pol eta inh-2: confirmation of human DNA polymerase eta inhibitors | Potency, µM, most hits filed as inhibitors | shares compounds with Pol eta inh-1 | 2,600 compounds, 64% hits | AID 720502 | Pol eta primer extension, TAMRA/BHQ fluorescence, 10 min
Numbers stand for hits; 0 = inactive; ? = inconclusive; - = no result given; ! = a repeat was not active; [ ] = dose if it differs, or a comment. Calls come from the whole dose curve; as a rule, active = well fitted curve in the direction sought with a large enough effect; inconclusive = small, poorly fitted or top-dose-only effect, or another doubt; inactive = no such curve, though single readings can be large; an effect the other way counts as inactive or inconclusive.

SMILES	POLB inh	WRN helicase inh	Pol eta inh-1	FEN1 inhibitor	POLI inh	Pol kappa inh-1	Pol iota confirm	Pol eta inh-2	others
Cc1ccc(S(=O)(=O)N2[C@@H](c3ccc(C(C)(C)C)cc3)C(C(=O)O)=CC[C@H]2c2cccs2)cc1	-	0	0	0	0	0	-	-
Cc1ccccc1NC(=O)CSc1ccsc1[N+](=O)[O-]	20µM	50µM	2.8µM	?	11µM	35µM	19	17
O=C(O)C1CCCCC1C(=O)Nc1cccc(Br)c1 (configuration not stated)	-	50.1µM	12.6µM	0	44.7µM	?	75.2	37.9	Pol kappa inh-2=18.9
COc1ccccc1Nc1cc2ccccc2c(=O)[nH]1	-	-	-	-	-	-	42	27
CC1(C)CCC(c2ccc(Cl)cc2)=C(CN2CCN(c3ccc(C(=O)NS(=O)(=O)c4ccc(N[C@H](CCN5CCOCC5)CSc5ccccc5)c(S(=O)(=O)C(F)(F)F)c4)cc3)CC2)C1	-	-	-	?	40µM	45µM	67	?	Pol kappa inh-2=?
O=C(Nc1nc2ccccc2[nH]1)c1ccc(F)cc1	0	0	0	0	0	0	-	-
CC(=O)c1ccc(NC(=O)CN2C(=O)CCc3cc(S(=O)(=O)N4CCC(C)CC4)ccc32)cc1	35.5µM	-	25.1µM	0	?	0	53.2	37.9	Pol kappa inh-2=?
CCOC(=O)c1ccc(NC(=O)c2c(NCc3cccs3)sc3c2CCCCC3)cc1	?	-	79µM	?	?	0	-	?
COc1ccc(CC2=C(O)c3ccccc3C(=O)C2=O)cc1	0	0	0	0	?	0	-	-
CCOc1ccc(-c2nonc2NC(=O)c2oc3ccc(Cl)cc3c2C)cc1	0	-	0	0	0	0	-	-
C#C[C@]1(OC(C)=O)CC[C@H]2[C@@H]3CCC4=C/C(=N/O)CC[C@@H]4[C@H]3CC[C@@]21CC	-	-	-	-	-	0[19.4 µM]	-	-
CCCn1c(/C=C/c2ccccc2)nc2ccccc21	0	0	0	0	0	0	-	-
CCC(=O)N1CCC1(C)C(=O)Nc1cc(OC)ccc1OC (configuration not stated)	-	0	-	-	-	-	-	-
CCOc1cc(/C=C(\C#N)c2nc3ccccc3[nH]2)ccc1OC(C)C(=O)O (configuration not stated)	0	0	0	0	0	0	-	-
O=C1C(SCCO)=C(SCCO)C(=O)c2ccccc21	0	79.4µM	15.8µM	?	1.12µM!	?	23.8	23.9	GALK confirm=18.8µM;Redox cycling=10.6µM;HEK293 tox=?
COc1cccc(CN(C(=O)/C=C/c2ccco2)C2CCS(=O)(=O)C2)c1 (configuration not stated)	?	0	?	0	45µM	89µM	?	?
Oc1ccccc1C=Nc1cccc2ccccc12	0	0	0	0	0	0	-	-
COc1cccc(N=c2oc3ccc(OC)cc3cc2-c2nc3ccccc3[nH]2)c1	?	?	44.7µM	?	?	0	33.6	75.7
CCOc1ccc(-n2nc3cc(C)c(NC(=O)c4cc(OCC)c(OCC)c(OCC)c4)cc3n2)cc1	0	-	0	0	0	0	-	-
Cc1ccc(C(=O)O)cc1-c1ccc(C=C2C(=O)c3ccccc3C2=O)o1	32µM	0[11.6 µM]	7.9µM	?	?	79µM	42	27
CC(C)c1cccc(-c2csc(C(C)(O)c3ccccc3)n2)c1 (configuration not stated)	-	0	-	-	-	-	-	-
C=C1CCN(C(Cc2ccccc2)C(=O)O)S(=O)(=O)c2ccccc21 (configuration not stated)	-	-	-	0	0	0	-	-
COC(=O)C1=C(C)N(C)C(=O)NC1c1cc2c(cc1[N+](=O)[O-])OCO2 (configuration not stated)	?	0	0	0	?	0	-	-
CCOc1cc(CNC(=O)c2cc(-c3ccccc3)n[nH]2)cc(OCC)c1OCC	0	-	0	0	0	0	-	-
O=C1/C(=C\c2cc(Cl)c(O)c(Cl)c2)SC(=S)N1Cc1ccccc1	?	11.2µM	50.1µM	50.1µM	10µM	0	84.4	-	GALK confirm=26.6µM;Redox cycling=0;HEK293 tox=?
SMILES	POLB inh	WRN helicase inh	Pol eta inh-1	FEN1 inhibitor	POLI inh	Pol kappa inh-1	Pol iota confirm	Pol eta inh-2	others
COc1ccc(/C=C2/SC(=S)N(Cc3ccccc3)C2=O)cc1O	0	0	0	0	0	0	-	-
COc1cc(/C=C(\CCC(=O)O)c2nc3ccccc3s2)ccc1OCC(=O)Nc1c(Cl)cccc1Cl	-	?	?	?	0	0	38	76	TbPGK inh=10µM
CCCN(C(=O)c1cccc(-n2cccc2)c1)c1c(N)n(Cc2ccccc2)c(=O)[nH]c1=O	-	50µM	11µM	0	10µM	28µM	30	43
C=CCNC(=O)COC(=O)c1c2c(nc3ccccc13)CCC2	22µM	?	35µM	0	22µM	89µM	?	54
CCOc1cc(/C=N/N=C2/NC(=O)C(CC(=O)O)S2)ccc1OCc1ccc(Cl)cc1Cl (configuration not stated)	22.4µM	?	31.6µM	?	?	?	75.2	75.7	Pol kappa inh-2=75.2
CCN(CC)c1ccc(/C=C2/C(=O)ON=C2C)cc1	0	0	0	0	?	0	-	-
Cc1cccc(NC(=O)Cn2c(O)c(N=NC(=O)c3ccccc3O)c3ccccc32)c1	15.8µM	?	44.7µM	0	0	0	47.4	?
O=C(O)Cc1ccc(NC(=O)c2ccc3c(c2)C(=O)N(Cc2ccco2)C3=O)cc1	0	39.8µM	3.98µM	0	11.2µM	?	59.7	23.9
O=C(Nc1ccc(-c2nc3ccc(NC(=O)c4cccs4)cc3[nH]2)cc1)c1cccs1	10µM	0	?	?	20µM	?	38	67
O=c1c(-c2c(O)cc(O)c3c(=O)cc(-c4ccc(O)cc4)oc23)c(-c2ccc(O)cc2)oc2cc(O)cc(O)c12	3.16µM	56.2µM	3.55µM	50.1µM	7.94µM	35.5µM	42.3	42.6
COc1ccc(N2Cc3cccc(C(=O)N4CCOCC4)c3C2=O)cc1	0	0	0	0	0	0	-	-
